In all, about 2,000 compounds went through this assay and fewer than 10 were called active. These entries were drawn from the full list. Unmarked numbers belong to inactive results.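 The calls were made as follows: active = growth inhibition of at least 75% in every replicate, which also brings the mean inhibition to 75% or more; inconclusive = mean inhibition 75% or more but some replicate under 75%; inactive = the rest.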

The assay is described as follows: reduced viability of yeast carrying PfHsp90 – S. cerevisiae, BacTiter-Glo luminescence, antimalarial PfHsp90 inhibitor project, primary screen (AID 504594).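 Also: 0% = DMSO neutral control wells and 100% = 20 µM radicicol control wells; higher value means stronger growth inhibition because the sign is flipped.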 The conditions noted are these: S. cerevisiae expressing PfHsp90, BacTiter-Glo growth, 48 h; at 9.4 µM; hits give high values.
As to `COc1cccc(N2CC34C=CC(O3)C(C(=O)O)C4C2=O)c1` (stereo not given), the growth inhibition was -1.36%.

Turning to `C[N+]1(C2CCC3CCCC2C3O)CCCCC1` (stereo not given), the growth inhibition is -8.1%.

As to `CC(C)(C)NCC(O)COc1ccccc1C(=O)CCc1ccccc1` (stereo not given), the growth inhibition was -4.71%.

In the case of `CN(C)CCOc1ccc(Cl)cc1C(C)(C)C`, the growth inhibition is -0.977%.

With `CC(C)(C)OC(=O)COc1cc(OCC(=O)OC(C)(C)C)c2c(=O)cc(-c3ccccc3)oc2c1`, the growth inhibition is -8.59%.

Turning to `CC(C)N(C(=O)Cc1ccccc1[N+](=O)[O-])C(C)C`, the growth inhibition is 4.35%.

On to `CN(Cc1c(C(=O)N(C)Cc2ccccc2)nc2ccccn12)CC1Cc2ccccc2O1` (stereo not given), for which the growth inhibition was 11.4%.

Take `COc1cc2c(cc1O)CCN(C(=O)c1ccco1)C2C` (stereo not given): the growth inhibition was 3.62%.

`O=c1cc(-c2ccccc2)oc2cc(OCc3ccccc3)cc(O)c12`: the growth inhibition was 2.87%.

Regarding `CC1(C)CC(CC(=O)O)(c2ccc(Cl)cc2)CCO1` (stereo not given), the growth inhibition is 4.78%.

As for `Cc1cccc2c1CC(C)(C)N/C2=C\C(N)=O`, the growth inhibition was 1.18%.

As to `CCOC(=O)C1(Cc2cccc(Cl)c2)CCCN(C2CCN(C(C)=O)CC2)C1` (stereo not given), the growth inhibition is -10.8%.

As to `COc1ccc(/C=C2\CC/C(=C\c3ccc(OC)c(OC)c3)C2=O)cc1OC`, the growth inhibition was -15.8%.

On to `Cc1ccc2c(CN3CCN(Cc4ccc5c(c4)OCO5)CC3)cc(=O)oc2c1C`, for which the growth inhibition was 0.516%.

On to `C=CCNC(=O)c1ccc(-c2cccc([N+](=O)[O-])c2)o1`, for which the growth inhibition was 0.359%.

For `Cc1[nH]c2ccccc2c1C(=O)C(=O)NCc1ccco1`, the growth inhibition is 5.84%.

For the compound `COc1cccc(CC(=O)NCC2COc3ccccc3O2)c1OC` (stereo not given), the growth inhibition is 12.9%.

Turning to `CCN1CCN(C(=S)c2ccc(OC)cc2)CC1`, the growth inhibition was -1.26%.

Turning to `CC12CCC(C(=O)NCc3ccccn3)(OC1=O)C2(C)C` (stereo not given), the growth inhibition was -9.47%.

Consider `COC(=O)c1cc(OC)c(OC)cc1NC(=O)CN1C(=O)c2ccccc2C1=O`, for which the growth inhibition was -14.3%.

As for `CCOC(=O)C1=C(N)Oc2c(oc(CO)cc2=O)C1c1ccc(F)c(F)c1` (stereo not given), the growth inhibition was -16.3%.

Regarding `Cn1cnc2c1c(=O)n(CC(O)CO)c(=O)n2C` (stereo not given), the growth inhibition is -5.12%.

`Cc1csc(CCc2nc(C)cs2)n1`: the growth inhibition was 0.825%.

As to `CC1(c2ccccc2)CC(C)(C)N2C(=O)C(=O)c3cccc1c32` (stereo not given), the growth inhibition is -3.23%.

For the compound `CC(C)CC(=O)NC(NC(=O)CC(C)C)c1cccc([N+](=O)[O-])c1`, the growth inhibition was 2.96%.

On to `Cn1nc(-c2ccc(Cl)cc2)nc2c(=O)n(C)c(=O)nc1-2`, for which the growth inhibition is 104% (active).

Take `Cc1ccccc1-c1nn(-c2ccc(F)cc2F)cc1CNCCN(C)C`: the growth inhibition is -12.6%.

On to `CC(=O)N1CCn2c3c(c4cc(C)ccc42)CCCC31` (stereo not given), for which the growth inhibition is -11.1%.

Turning to `O=C1C=CC(=O)C(C2=C3C(=O)N(CCc4ccccc4)CC(=O)N3CCC2)=C1`, the growth inhibition was 0.713%.

Turning to `COc1ccc(C(=O)Nc2ncc3c(n2)CC(C)CC3=O)cc1` (stereo not given), the growth inhibition was -12.5%.

As to `CCc1cc2c(=O)c(-c3nc(C)cs3)c(CCCC(=O)O)oc2cc1O`, the growth inhibition is -4.53%.

Take `CC(=O)N1CCN(c2ccc(NC(=O)/C=C/c3ccccc3)cc2)CC1`: the growth inhibition is 10.6%.

For `COc1ccc(CNC(=O)N[C@H](C(=O)O)C(C)C)cc1OC`, the growth inhibition was -0.856%.

Regarding `O=C(NCCc1nc2ccccc2[nH]1)c1cccc(Br)c1`, the growth inhibition was 2.71%.

For `CC1(C)NC(C(=O)O)Cc2c1[nH]c1ccccc21` (stereo not given), the growth inhibition is 7.2%.

For `CC(C)N(Cc1nccn1C)C(=O)CC1C(=O)NCCN1Cc1ccccc1C(F)(F)F` (stereo not given), the growth inhibition was -0.671%.

In the case of `CC(=O)N1CCN(c2ccc(OC[C@H]3CO[C@](Cn4ccnc4)(c4ccc(Cl)cc4Cl)O3)cc2)CC1`, the growth inhibition was 94.4% (active).

On to `COc1cc(CNc2ccc(C)c(C)c2)cc(OC)c1OC`, for which the growth inhibition was 13.4%.

As to `Cc1cc(Cl)cc2c1NC(=O)[C@]21[C@@H]2C(=O)N(Cc3ccccc3)C(=O)[C@@H]2[C@@H]2CCCN21`, the growth inhibition is 6.75%.

As for `COc1ccc(CCNC(=O)CC(c2ccccc2)c2cccc(C)c2O)cc1OC` (stereo not given), the growth inhibition was -1.09%.

Take `COc1c2occc2c(OC)c2c(=O)cc(C(F)(F)C(F)(F)F)oc12`: the growth inhibition is -5.37%.

`C#CCOc1ccc2c(C)cc(=O)oc2c1`: the growth inhibition was -0.459%.

Consider `COc1ccc(C(=O)O)cc1F`, for which the growth inhibition is -4.03%.

As for `O=C1c2ccccc2C(=O)N1/N=C/c1ccc(Oc2ccc([N+](=O)[O-])cn2)cc1`, the growth inhibition was 4.52%.

For the compound `COc1ccc2[nH]c(=O)c(CNC3CCCCC3)cc2c1`, the growth inhibition was -29%.

As for `O=Cc1ccc(N2CCCCC2)cc1`, the growth inhibition is -3.18%.

Consider `NC(N)=NC(N)=Nc1ccc2ccccc2c1`, for which the growth inhibition was -11.6%.

For `CCOCCn1c(C(C)O)nc2ccccc21` (stereo not given), the growth inhibition was -8.58%.

On to `Cc1ccc2c(c1)c(C)cc(=O)n2CCC(=O)O`, for which the growth inhibition is -4.29%.

As to `Cc1oc(/C=N/NC(=O)CC2(C)OCCO2)cc1Br`, the growth inhibition was -11.1%.

Take `CC1(C)CC(=O)c2cnc(NC(=O)C3CCCC3)nc2C1`: the growth inhibition is 0.802%.

As for `COc1ccc(OC)c(-c2oc3ccccc3c(=O)c2O)c1`, the growth inhibition was -8.17%.

As for `COc1cc(NC(=O)N[C@@H](Cc2ccccc2)C(=O)O)cc(OC)c1`, the growth inhibition is 5.35%.

Regarding `O=C(CC(NC(=O)OCc1ccccc1)C(=O)O)OCc1ccccc1` (stereo not given), the growth inhibition was 0.482%.

For `Cc1ccc2[nH]c3c(c2c1)CN(C(=O)CN1CCSCC1)CC3`, the growth inhibition was -8.61%.

As to `O=C(O)CCCCCN=C1CCc2ccccc2N1`, the growth inhibition is 0.535%.

On to `COC1CCN(Cc2cn(Cc3ccccc3)nc2-c2cc3ccccc3o2)CC1`, for which the growth inhibition is 3.22%.

For `Cc1nc(N)sc1C(=O)N/N=C/c1ccco1`, the growth inhibition is -1.68%.

`O=C1C(=O)N2C(=C1C(=O)N1CCCCCC1)c1ccccc1CC21CCCC1`: the growth inhibition is -4.5%.

With `O=C(Cc1cccc2ccccc12)N1CC[C@@]2(O)CCCC[C@H]2C1`, the growth inhibition was -9.85%.

Consider `COC(=O)CN1C(=S)N(c2ccc(F)cc2)C(=O)C1CC(=O)Nc1ccccc1` (stereo not given), for which the growth inhibition was 9.33%.

With `COc1ccc2c(c1OC)C(=O)N1C2SC[C@H]1C(=O)NC1CC(C)(C)NC(C)(C)C1` (stereo not given in full), the growth inhibition is 2.59%.

In the case of `Cc1ccsc1C1NC(=O)c2ccccc2N1` (stereo not given), the growth inhibition is -12.4%.

On to `N/C(Cc1ccc(Cl)cc1Cl)=N\OC(=O)c1ccc(Br)o1`, for which the growth inhibition is 30.5%.

Turning to `Nc1cccc2c1nnn2C1OC(CO)C(O)C(O)C1O` (stereo not given), the growth inhibition was -0.754%.

Consider `COc1ccccc1OCC(=O)O`, for which the growth inhibition was -2.4%.

As to `COc1ccc2[nH]c3c(c2c1)CCn1c-3nc2ccccc2c1=O`, the growth inhibition was 0.118%.

As for `CC(C)(C)C(=O)NCCCNc1ccc([N+](=O)[O-])cc1`, the growth inhibition was 4.14%.

Take `Cc1csc(-c2coc3cc(O)cc(C)c3c2=O)n1`: the growth inhibition is 23.5%.

Take `c1ccc(-c2ccc(C(c3ccccc3)n3ccnc3)cc2)cc1` (stereo not given): the growth inhibition was 91.6% (active).

Consider `O=C(O)c1ccccc1C(=O)OCCCCOC(=O)c1ccccc1C(=O)O`, for which the growth inhibition was -3.9%.

Regarding `Cc1ccc2c(c1)C1OCCC1C1N2C(=O)C2C(C(=O)O)C3C=CC21O3` (stereo not given), the growth inhibition is -2.86%.

With `CC1(C)Cc2nc3sc4c(=O)n(CC(N)=O)cnc4c3cc2CO1`, the growth inhibition was -2.88%.

For `Cc1ccc(Nc2ncccc2C(=O)O)cc1C`, the growth inhibition was -4.41%.

Regarding `O=CNC1CCCc2c1[nH]c1ccc(Cl)cc21` (stereo not given), the growth inhibition is -7.59%.

Consider `Cc1c(Cc2ccccc2)c(=O)oc2c(CN(C)C)c(O)c(Cl)cc12`, for which the growth inhibition is -2.33%.

In the case of `CCN(CC)CCN1C(=O)C(=O)/C(=C(/O)c2c(C)[nH]c(C(=O)OC)c2C)C1c1cccnc1` (stereo not given), the growth inhibition is -4.71%.

For `Cc1cc(=O)oc2cc(OC(C)C(=O)NCC3CCCO3)ccc12` (stereo not given), the growth inhibition was -2.4%.

On to `O=C(NCCNc1ccc(Cl)cc1[N+](=O)[O-])c1cccnc1`, for which the growth inhibition is 1.09%.

For `O=C(c1ccc(Cl)cc1)C1CCCN(Cc2ccc(Oc3ncccn3)cc2)C1` (stereo not given), the growth inhibition is -7.65%.

As for `Cc1ccc(C2CC(c3cccs3)=NN2C(=O)c2ccco2)o1` (stereo not given), the growth inhibition is 6.03%.

With `COc1ccc(CNC(=O)C2CCCN2C)cc1OC` (stereo not given), the growth inhibition was -16.4%.

In the case of `O=C(Nc1ccc(F)c([N+](=O)[O-])c1)c1ccc2c(c1)OCCO2`, the growth inhibition was -4.38%.

With `CC1(C)Oc2ccc(C#N)cc2[C@@H](N2CCCC2=O)[C@@H]1O`, the growth inhibition was 7.78%.

Turning to `CC(=O)c1c(C)[nH]c(C(=O)OCc2ccccc2)c1C`, the growth inhibition is -16%.

For the compound `CC(C)CN1CCN(Cc2ccc3ncccc3c2)CC1CCO` (stereo not given), the growth inhibition was -15.2%.

Take `CC(C)NS(=O)(=O)c1ccc(OCC(=O)Nc2cccc(F)c2)cc1`: the growth inhibition was 4.62%.

`CC(=O)NC(Cc1c[nH]c2ccccc12)C(=O)N/N=C/c1ccccc1` (stereo not given): the growth inhibition was 13.4%.

As to `CC12CC(c3ccccc3O1)C(C(=O)N1CCOCC1)C(=O)N2` (stereo not given), the growth inhibition was -11.3%.

As for `COc1ccc2cc(C(=O)Nc3ccc(S(N)(=O)=O)cc3)sc(=O)c2c1OC`, the growth inhibition was 5.36%.

Regarding `CC(=O)Nc1ccc(OS(=O)(=O)c2c(C)cc(C)cc2C)cc1`, the growth inhibition is 10.9%.

As for `Fc1cccc(Cc2noc(CN3CCN(c4cnccn4)CC3)n2)c1`, the growth inhibition is -2%.

With `COc1cc2c(cc1OC)C1(CCCC1)CNC2c1cccc([N+](=O)[O-])c1` (stereo not given), the growth inhibition was -7.37%.

As to `OCCC1CN(Cc2ccccc2-c2ccco2)CCN1C1CCCC1` (stereo not given), the growth inhibition was -5.78%.

Turning to `O=C(NCCc1cccc(F)c1)[C@@H]1CSC2c3ccccc3C(=O)N21` (stereo not given in full), the growth inhibition was 3.04%.

As to `Cn1nc(-c2ccccn2)nc2c(=O)n(C)c(=O)nc1-2`, the growth inhibition is -12.4%.

Take `O=C1CC(c2ccc(F)cc2)Cc2nc(NCC3CCCO3)ncc21` (stereo not given): the growth inhibition was 6.43%.

Take `C=C(C)c1nc2cc(OC)c(OC)cc2c(=O)o1`: the growth inhibition was 12.6%.

As for `Cc1ccc2nc3c(cc(C(=O)NCC4CCCO4)c(=N)n3CCCOC(C)C)c(=O)n2c1` (stereo not given), the growth inhibition was 4.47%.

Consider `CC1(C)CC(C(CC(=O)O)c2ccccc2)CCO1` (stereo not given), for which the growth inhibition is -0.107%.

As to `CC(=O)C1=C(O)C(=O)OC1c1ccc(C)cc1` (stereo not given), the growth inhibition was 14.7%.

`O=[N+]([O-])c1ccc(O)c2ncccc12`: the growth inhibition is 93.7% (active).

In the case of `O=c1ccc2c(o1)/C(=C/C=C(Cl)Cl)CCC2`, the growth inhibition was -2.29%.

`CCOCCCNCc1cn(-c2ccc(F)cc2F)nc1-c1ccccc1C`: the growth inhibition was 5.3%.

As for `CC1(C)Cc2ccccc2C(C(Cc2ccccc2)C(N)=O)=N1` (stereo not given), the growth inhibition is -4.58%.

Turning to `Oc1ccc(COCc2ccccc2)c2cccnc12`, the growth inhibition was -6.18%.

In the case of `COc1ccccc1C1(CC(=O)N2CCCCC2)CCOC(C(C)C)C1` (stereo not given), the growth inhibition was 14.4%.

On to `CC(C)NC(=O)C1(c2ccccc2)CCOCC1`, for which the growth inhibition was -8.01%.

Consider `COc1ccc(CCn2c(C)cc3c(c2=O)C(c2ccncc2)C(C#N)=C(N)O3)cc1OC` (stereo not given), for which the growth inhibition is -3.67%.

With `CC1CCN(C(=O)Oc2ccccc2)CC1`, the growth inhibition was 5.73%.
